Among the data in PubChem BioAssay (EPA / NIEHS) are AC50 and outcome values, retold here.

Records with an inconclusive call do not appear. Calls of active or inactive are those of the source. Rule for the calls: active = hit-call score of the fitted dose curve at least 0.9, where 1 is the maximum; inconclusive = response in the unintended direction; inactive = score below 0.9.

Sequence of rat Peripheral-type Benzodiazepine Receptor (PBR), Tspo (gene 24230) (P16257 whole entry, looked up): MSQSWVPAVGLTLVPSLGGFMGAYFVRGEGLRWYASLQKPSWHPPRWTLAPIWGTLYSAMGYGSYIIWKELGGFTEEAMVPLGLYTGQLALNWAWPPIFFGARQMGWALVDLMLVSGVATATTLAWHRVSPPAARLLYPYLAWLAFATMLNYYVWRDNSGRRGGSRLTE
Sequence of bovine Estrogen Receptor (ER), ESR1 (gene 407238) (P49884 whole entry, looked up): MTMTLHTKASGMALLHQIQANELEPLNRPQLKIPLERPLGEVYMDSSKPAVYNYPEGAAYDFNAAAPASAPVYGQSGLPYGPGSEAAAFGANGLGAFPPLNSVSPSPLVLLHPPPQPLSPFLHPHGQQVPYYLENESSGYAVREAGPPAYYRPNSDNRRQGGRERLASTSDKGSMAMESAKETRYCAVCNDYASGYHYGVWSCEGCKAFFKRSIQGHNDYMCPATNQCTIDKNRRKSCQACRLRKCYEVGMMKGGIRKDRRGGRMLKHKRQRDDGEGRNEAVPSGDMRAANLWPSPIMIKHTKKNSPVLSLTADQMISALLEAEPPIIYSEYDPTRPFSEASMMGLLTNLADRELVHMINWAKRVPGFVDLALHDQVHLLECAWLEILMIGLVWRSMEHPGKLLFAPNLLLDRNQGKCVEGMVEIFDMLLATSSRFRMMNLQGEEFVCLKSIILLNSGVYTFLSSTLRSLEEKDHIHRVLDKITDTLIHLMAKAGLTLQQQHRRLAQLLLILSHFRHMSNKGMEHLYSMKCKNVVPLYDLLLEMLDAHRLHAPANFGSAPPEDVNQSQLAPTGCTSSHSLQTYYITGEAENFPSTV
Sequence of human Androgen Receptor (AR), AR (gene 367) (P10275 whole entry, looked up): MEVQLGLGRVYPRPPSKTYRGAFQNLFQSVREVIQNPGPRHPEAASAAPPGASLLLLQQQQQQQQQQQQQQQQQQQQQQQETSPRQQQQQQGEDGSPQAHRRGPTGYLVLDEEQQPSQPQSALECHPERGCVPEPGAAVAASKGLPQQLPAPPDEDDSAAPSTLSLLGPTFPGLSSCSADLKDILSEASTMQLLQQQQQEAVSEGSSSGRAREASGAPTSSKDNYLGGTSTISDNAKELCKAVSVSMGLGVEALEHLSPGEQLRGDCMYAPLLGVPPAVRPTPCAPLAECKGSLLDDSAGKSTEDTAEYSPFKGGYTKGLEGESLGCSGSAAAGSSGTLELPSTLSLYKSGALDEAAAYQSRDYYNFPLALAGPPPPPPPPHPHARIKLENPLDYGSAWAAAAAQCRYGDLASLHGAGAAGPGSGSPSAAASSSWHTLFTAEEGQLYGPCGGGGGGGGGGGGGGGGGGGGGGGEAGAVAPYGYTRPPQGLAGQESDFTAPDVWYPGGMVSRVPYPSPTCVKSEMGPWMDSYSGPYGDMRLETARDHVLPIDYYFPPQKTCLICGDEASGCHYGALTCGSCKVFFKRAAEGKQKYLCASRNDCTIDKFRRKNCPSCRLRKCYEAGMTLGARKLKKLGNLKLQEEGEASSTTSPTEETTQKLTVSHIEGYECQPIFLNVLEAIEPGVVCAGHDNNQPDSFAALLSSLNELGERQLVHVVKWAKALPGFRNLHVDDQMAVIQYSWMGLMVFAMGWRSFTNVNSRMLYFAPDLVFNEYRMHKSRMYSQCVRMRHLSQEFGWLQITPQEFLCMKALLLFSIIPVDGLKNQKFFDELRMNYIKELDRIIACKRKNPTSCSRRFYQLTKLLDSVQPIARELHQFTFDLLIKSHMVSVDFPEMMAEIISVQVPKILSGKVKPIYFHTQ
Sequence of Estrogen receptor (Homo sapiens) (P03372 whole entry, looked up, the tested form may be a part): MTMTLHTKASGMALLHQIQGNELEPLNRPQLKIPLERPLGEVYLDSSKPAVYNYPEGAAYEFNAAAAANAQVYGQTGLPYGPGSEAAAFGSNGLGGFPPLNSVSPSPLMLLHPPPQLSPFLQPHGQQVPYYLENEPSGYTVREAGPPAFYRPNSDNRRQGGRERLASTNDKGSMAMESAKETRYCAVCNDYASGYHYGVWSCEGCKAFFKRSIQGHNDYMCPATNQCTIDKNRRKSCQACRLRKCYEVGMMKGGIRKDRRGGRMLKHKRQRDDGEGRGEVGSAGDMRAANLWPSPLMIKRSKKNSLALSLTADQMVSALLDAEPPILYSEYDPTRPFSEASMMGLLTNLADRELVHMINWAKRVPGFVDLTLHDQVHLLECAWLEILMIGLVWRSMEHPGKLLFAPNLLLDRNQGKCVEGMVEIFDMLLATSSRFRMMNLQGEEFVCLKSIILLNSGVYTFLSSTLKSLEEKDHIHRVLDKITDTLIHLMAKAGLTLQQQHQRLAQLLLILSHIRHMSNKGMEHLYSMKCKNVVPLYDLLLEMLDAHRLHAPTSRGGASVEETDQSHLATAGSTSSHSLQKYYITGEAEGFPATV

The first test deals with human Peripheral-type Benzodiazepine Receptor (PBR), TSPO (gene 706) (UniProt P30536). The experiment in a line: NVS_MP_hPBR: NovaScreen (NVS) Membrane Protein Assay for human Peripheral-type Benzodiazepine Receptor (PBR) (AID 2283331).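 Note: hits reduce radioligand binding relative to DMSO baseline.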 An outline of the steps: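 Scintillation counts of filter-bound radioligand served as read-out after 1 h chemical dosing of human colonic membrane preparations. Activity was scored as signal loss against DMSO; initial duplicates at 25 uM, confirmatory concentration series afterward.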
Sequence of human Peripheral-type Benzodiazepine Receptor (PBR), TSPO (gene 706) (P30536 whole entry, looked up): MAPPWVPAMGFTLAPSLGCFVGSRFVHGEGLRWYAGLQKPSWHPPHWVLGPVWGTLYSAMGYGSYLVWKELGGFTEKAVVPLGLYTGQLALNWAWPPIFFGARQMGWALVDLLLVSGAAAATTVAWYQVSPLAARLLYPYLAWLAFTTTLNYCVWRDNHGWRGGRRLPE
Turning to `Cc1ccc(OP(=O)(Oc2ccc(C)cc2C)Oc2ccc(C)cc2C)c(C)c1`, the AC50 is 422 nM (active).
The same measure, in the same setting: for `Cc1cccc(OP(=O)(Oc2cccc(C)c2)Oc2cccc(C)c2)c1` the value was 1790 nM (active); for `CCCCOP(=O)(CCCC)OCCCC`, 6980 nM (active).
The same measure, in the same setting: then `CCOP(=O)(OCC)OC(=CCl)c1ccc(Cl)cc1Cl`, with 2120 nM (active).
With `CCOC(=O)CCN(SN(C)C(=O)Oc1cccc2c1OC(C)(C)C2)C(C)C`, the AC50 is 5060 nM (active).
As to `Cc1ccccc1OP(=O)(Oc1ccccc1)Oc1ccccc1`, the AC50 was 1280 nM (active).

A further test addresses human Androgen Receptor (AR), AR (gene 367) (UniProt P10275). Nature of the test: NVS_NR_hAR: NovaScreen (NVS) Nuclear Receptor Binding Assay for human Androgen Receptor (AR) (AID 2283332). Summed up:
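Radioligand competitive binding, scintillation read-out, in cell-free extract from LnCAP, measured 20 h after dosing. Screened first in duplicate at 25 uM, then concentration series for actives; activity fitted against DMSO.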
Take `Nc1c(Oc2ccccc2)cc(O)c2c1C(=O)c1ccccc1C2=O`: the call was inactive.
With `O=C1C=CC(=O)c2ccccc21`, the AC50 was 33900 nM (active).
For the molecule `OC(Cc1ccccc1Cl)(Cn1[nH]cnc1=S)C1(Cl)CC1` (stereo not given), the call was inactive.
On to `Cc1cc(C(C)(C)c2ccc(O)c(C)c2)ccc1O`, for which the AC50 is 2930 nM (active).

The target in another test is rat Peripheral-type Benzodiazepine Receptor (PBR), Tspo (gene 24230) (UniProt P16257). Nature of the test: NVS_MP_rPBR: NovaScreen (NVS) Membrane Protein Assay for rat Peripheral-type Benzodiazepine Receptor (PBR) (AID 2283335). Summed up:
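Rat kidney membranes; radioligand binding with displacement, filter-based scintillation counting, 1 h incubation. Primary screen in duplicate at 25 uM, actives followed in concentration series; loss of binding vs DMSO.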
Consider `Cc1ccc(OP(=O)(Oc2ccc(C)cc2C)Oc2ccc(C)cc2C)c(C)c1`, for which the AC50 is 1060 nM (active).
Regarding `CCOP(=S)(OCC)OP(=S)(OCC)OCC`, the AC50 is 17800 nM (active).
With `Cc1cccc(OP(=O)(Oc2cccc(C)c2)Oc2cccc(C)c2)c1`, the AC50 is 1260 nM (active).
Same read-out and setting: for `CCCCOP(=O)(CCCC)OCCCC` the value was 1620 nM (active).
For the molecule `O=C1c2ccccc2C(=O)C1C(=O)C(c1ccccc1)c1ccc(Cl)cc1` (stereo not given), the molecule was called inactive.
For the molecule `CCOP(=O)(OCC)OC(=CCl)c1ccc(Cl)cc1Cl`, the AC50 is 1650 nM (active).
With `CCOC(=O)CCN(SN(C)C(=O)Oc1cccc2c1OC(C)(C)C2)C(C)C`, the AC50 is 4910 nM (active).
In the case of `Cc1cc(C(C)(C)c2ccc(O)c(C)c2)ccc1O`, the molecule was called inactive.
On the same count and under the same terms, then `O=[N+]([O-])c1ccc(Nc2ccccc2)cc1`, with “inactive”.
On the same count and under the same terms, then `CC1(C)[C@H](C(=O)O[C@H](C#N)c2cccc(Oc3ccccc3)c2)[C@@H]1/C=C(\Cl)C(F)(F)F`, with “inactive”.
Turning to `Cc1ccccc1OP(=O)(Oc1ccccc1)Oc1ccccc1`, the concentration at half-maximal activity (AC50) is 284 nM (active).

System in a further test: not listed separately
Nature of the test: NVS_IC_rCaBTZCHL: NovaScreen (NVS) Ion Channel Assay for Calcium Channel, Type L, Benzothiazepine Site (CaBTZCHL) (AID 2283337). Here is the method:
NVS_IC_rCaBTZCHL is a biochemical, single-readout assay that uses extracted gene-proteins from Rat cortical membranes in a tissue-based cell-free assay. Measurements were taken 1.5 hours after chemical dosing in a 48-well plate.NVS_IC_rCaBTZCHL is one of one assay component(s) measured or calculated from the NVS_IC_rCaBTZCHL assay. It is designed to make measurements of radioligand binding, a form of binding reporter, as detected with scintillation counting signals by Filter-based radiodetection technology.Data from the assay component NVS_IC_rCaBTZCHL was analyzed into 1 assay endpoint. This assay endpoint, NVS_IC_rCaBTZCHL, was analyzed in the positive analysis fitting direction relative to DMSO as the negative control and baseline of activity. Using a type of binding reporter, loss-of-signal activity can be used to understand changes in the binding as they relate to the gene Cacna1a. Furthermore, this assay endpoint can be referred to as a primary readout, because the performed assay has only produced 1 assay endpoint. To generalize the intended target to other relatable targets, this assay endpoint is annotated to the ion channel intended target family, where the subfamily is calcium channel.
Binding assays used specific radioligands (tritiated, iodinated) with non-radioactive competitive displacement ligands in agonist or antagonist protocols (as indicated) and various reference compounds and inhibitors to titrate specific binding to receptors and transporters. Most enzyme assays (CYPs, kinases, phosphatases, proteases, HDACs) used recombinant protein and specific substrates (fluorescence mostly, some colorimetric and radioactive) and inhibitors, followed by a biochemical separation of substrate and product. All assays for the biochemical HTS were initially run in duplicate at a single concentration (10 uM for CYP450 assays and 25 uM for all others). […] Each assay was run with positive and negative controls, and concurrent controls on every plate. […]
Regarding `O=S(=O)(C(Cl)(Cl)Cl)C(Cl)(Cl)Cl`, the result was inactive.
In the case of `Brc1ccc(Br)cc1`, the outcome was inactive.
Still for that read-out and setting: then `Nc1nc(N)nc(Cl)n1`, with “inactive”.

A further test addresses bovine Estrogen Receptor (ER), ESR1 (gene 407238) (UniProt P49884). Nature of the test: NVS_NR_bER: NovaScreen (NVS) Nuclear Receptor Binding Assay for bovine Estrogen Receptor (ER) (AID 2283345).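 Note: actives lower the bound radioligand count which means they displace the ER ligand.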 An outline of the steps: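 Displacement of a radioligand from estrogen receptor in bovine uterine membrane preparations; scintillation signal taken at 18 hours, DMSO as baseline. Single-concentration duplicates (25 uM) preceded concentration-response follow-up of actives.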
`[F][Sn]([c]1ccccc1)([c]1ccccc1)[c]1ccccc1`: the outcome was inactive.
Turning to `CC(C)(C1CCC(O)CC1)C1CCC(O)CC1` (stereo not given), the outcome was inactive.
Consider `O=S(=O)(c1ccc(Cl)cc1)c1cc(Cl)c(Cl)cc1Cl`, for which the outcome was inactive.
Same read-out and setting: then `O=c1oc2ccccc2c(O)c1C(CC(O)c1ccc(-c2ccc(Br)cc2)cc1)c1ccccc1` (stereo not given), with “inactive”.
As for `CC(C)[C@@H](Nc1ccc(C(F)(F)F)cc1Cl)C(=O)OC(C#N)c1cccc(Oc2ccccc2)c1` (stereo not given in full), the molecule was called inactive.
`O=c1[nH]c2ccccc2n1C1CCN(CCCC(c2ccc(F)cc2)c2ccc(F)cc2)CC1`: the call was inactive.
Consider `OCC(c1ccc(Cl)cc1)c1ccc(Cl)cc1`, for which the outcome was inactive.
On to `Cc1cc(SCc2sc(-c3ccc(C(F)(F)F)c(F)c3)nc2C)ccc1OCC(=O)O`, for which the call was inactive.
Same read-out and setting: for `O=C1c2ccccc2C(=O)C1C(=O)C(c1ccccc1)c1ccc(Cl)cc1` (stereo not given) the value was “inactive”.
The same measure, in the same setting: for `C=CC(=O)[O][Sn]([CH2]CCC)([CH2]CCC)[CH2]CCC` the value was “inactive”; for `CCOP(=O)(OCC)OC(=CCl)c1ccc(Cl)cc1Cl`, “inactive”; for `Oc1c(Br)cc(Br)cc1Br`, “inactive”.

Another test deals with Estrogen receptor (Homo sapiens) (UniProt P03372). The experiment in a line: OT_ER_ERaERa_1440: Odyssey Thera (OT) 24-hour HEK293T Protein-Complementation Assay for Estrogen Receptor-alpha/-alpha Homodimer (AID 2283349).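 Note: hits raise fluorescence above DMSO for agonists and antagonists alike.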 An outline of the steps:
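Protein-fragment complementation between two human ERα ligand-binding domains (aa 310-547) in stably transfected HEK293T cells was monitored after 24 h treatment, using fluorescence intensity relative to vehicle controls.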
Turning to `O=C(NC(=O)c1c(F)cccc1F)Nc1cc(Cl)c(OC(F)(F)C(F)C(F)(F)F)cc1Cl` (stereo not given), the molecule was classed as inactive.
Take `C=CCN=C=S`: the molecule was classed as inactive.
On the same count and under the same terms, for `O=CCCl` the value was “inactive”; for `O=S1OC[C@@H]2[C@H](CO1)[C@]1(Cl)C(Cl)=C(Cl)[C@@]2(Cl)C1(Cl)Cl` (stereo not given in full), “inactive”.
As for `N#Cc1cccnc1`, the molecule was called inactive.
On the same count and under the same terms, for `CCOc1ccc(N)cc1` the value was “inactive”.
The same measure, in the same setting: then `Cc1cc(Cl)ccc1OC(C)C(=O)O` (stereo not given), with “inactive”; and `O=C(O)COc1ccc(Cl)cc1`, with “inactive”; and `O=C1c2ccccc2C(=O)C1C(=O)C(c1ccccc1)c1ccc(Cl)cc1` (stereo not given), with “inactive”.
Consider `CCCSP(=S)(OCC)Oc1ccc(SC)cc1` (stereo not given), for which the molecule was classed as inactive.
Still for that read-out and setting: then `Oc1c(Br)cc(Br)cc1Br`, with “inactive”.
As to `O=C(NC(=O)c1c(F)cccc1F)Nc1ccc(Cl)cc1`, the molecule was called inactive.
On the same count and under the same terms, then `CC(C)=CC1C(C(=O)OCc2cccc(Oc3ccccc3)c2)C1(C)C` (stereo not given), with “inactive”.
On the same count and under the same terms, then `CCN(CCO)CCO`, with “inactive”.

A word on the AC50: it is the concentration at which the activity in the assay is half-maximal.
